Where a name gives a salt, the structure may show the parent alone. ± gives the standard deviation of the averaged measurements.
The compounds below were run on Danio rerio Tg(wt1b:EGFP) embryo, pronephros (assay: pronephric angle neck segment to proximal convoluted tubule (mean of left and right), fold change vs DMSO control; higher = larger pronephric angle). Conditions: 25 µM; exposure: 24-48 hpf.
Outline: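 From 24 to 48 hpf, at 28.5°C, dechorionated Tg(wt1b:EGFP) zebrafish embryos sat in HEPES-buffered E3 with 0.003% PTU carrying 25 μM compound and 0.5% DMSO. Their pronephroi were imaged dorsally in 96-well plates filled with agarose, using 470 nm light and 10 z-slices. A Fiji macro measured distances and angles between 16 reference points that were set manually on maximum projections, and any value more than 2 SD from its feature mean was excluded. Features are expressed as fold change relative to the mean of DMSO-treated embryos imaged on the same day.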
With `C[C@]12C=CC(=O)C=C1CC[C@H]1[C@@H]3C[C@@H](O)[C@](O)(C(=O)CO)[C@@]3(C)C[C@H](O)[C@@]12F` [Triamcinolone] the “pronephric angle neck segment” value was 1.119 ± 0.0058.
For `O=C(Nc1ccc([N+](=O)[O-])cc1Cl)c1cc(Cl)ccc1O` [Niclosamide], the “pronephric angle neck segment” value was 1.26 ± 0.093.
With `CC[C@]12CCCN3CCc4c(n(c5ccccc45)C(=O)C1)[C@@H]32` [Eburnamonine (-)] the “pronephric angle neck segment” value was 1.03 ± 0.017.
`CCOC(=O)C1=C(C)NC(C)=C(C(=O)OC)C1c1cccc([N+](=O)[O-])c1` (stereo unspecified) [Nitrendipine] was tested, and the “pronephric angle neck segment” value was 1.29 ± 0.044.
In the case of `Clc1ccc2nsnc2c1NC1=NCCN1` [Tizanidine hydrochloride], the “pronephric angle neck segment” value is reported as 0.984 ± 0.036.
In the case of `CCCCC(CC)CN1CN(CC(CC)CCCC)CC(C)(N)C1` (stereo unspecified) [Hexetidine], the “pronephric angle neck segment” value is reported as 0.9331 ± 0.005.
With `CCN(CC)C(=O)C1(c2ccccc2)CC1CN` (stereo unspecified) [Milnacipran hydrochloride] the “pronephric angle neck segment” value was 0.9653 ± 0.008.
For `N=C(N)c1ccc(OCCCCCOc2ccc(C(=N)N)cc2)cc1` [Pentamidine isethionate], the “pronephric angle neck segment” value was 0.982 ± 0.02.
For `C#CCN[C@@H]1CCc2ccccc21` [Rasagiline], the “pronephric angle neck segment” value was 0.972 ± 0.021.
With `CC(C)(C(=O)c1cccnc1)c1cccnc1` [Metyrapone] the “pronephric angle neck segment” value was 1.03 ± 0.076.
In the case of `CCOC(=O)[C@H](CCc1ccccc1)N[C@H]1CCc2ccccc2N(CC(=O)O)C1=O` [Benazepril hydrochloride], the “pronephric angle neck segment” value is reported as 0.964 ± 0.087.
For `CO[C@@]1(NC(=O)CSCC#N)C(=O)N2C(C(=O)O)=C(CSc3nnnn3C)CS[C@@H]21` [Cefmetazole sodium salt], the “pronephric angle neck segment” value was 0.944 ± 0.042.
For `CNC(=C[N+](=O)[O-])NCCSCc1ccc(CN(C)C)o1` [Ranitidine hydrochloride], the “pronephric angle neck segment” value was 1.1 ± 0.051.
With `COc1ccc2[nH]c([S+]([O-])Cc3ncc(C)c(OC)c3C)nc2c1` (stereo unspecified) [Omeprazole] the “pronephric angle neck segment” value was 1.1759 ± 0.00043.
In the case of `CCCC(CCC)C(=O)O` [Valproic acid], the “pronephric angle neck segment” value is reported as 1.11 ± 0.14.
With `Cc1cccc(C)c1NC(=O)C1CCCCN1C` (stereo unspecified) [Mepivacaine hydrochloride] the “pronephric angle neck segment” value was 0.991 ± 0.054.
In the case of `CC1CC(OC(=O)c2ccccc2O)CC(C)(C)C1` (stereo unspecified) [Homosalate], the “pronephric angle neck segment” value is reported as 1.15 ± 0.044.
`CNCCC=C1c2ccccc2C=Cc2ccccc21` [Norcyclobenzaprine] was tested, and the “pronephric angle neck segment” value was 0.94 ± 0.027.
`NCCCC(O)(P(=O)(O)O)P(=O)(O)O` [Alendronate sodium] was tested, and the “pronephric angle neck segment” value was 1 ± 0.041.
`C#C[C@]1(O)CC[C@H]2[C@@H]3CCC4=CC(=O)CC[C@@H]4[C@H]3CC[C@@]21CC` [Norgestrel-(-)-D] was tested, and the “pronephric angle neck segment” value was 1.03 ± 0.013.
In the case of `O=C1NCCN1c1ncc([N+](=O)[O-])s1` [Niridazole], the “pronephric angle neck segment” value is reported as 1.14 ± 0.077.
In the case of `CN(C)CC/C=C1/c2ccccc2Sc2ccc(Cl)cc21` [Chlorprothixene hydrochloride], the “pronephric angle neck segment” value is reported as 1.04 ± 0.074.
For `COC(=O)Nc1nc2ccc(SC(C)C)cc2[nH]1` [Methiazole], the “pronephric angle neck segment” value was 1.95 ± 0.046.
For `CCCNC(C)(C)COC(=O)c1ccccc1` [Meprylcaine hydrochloride], the “pronephric angle neck segment” value was 0.9842 ± 0.0035.
With `CC(=O)c1ccc2c(c1)N(CCCN1CCC(CCO)CC1)c1ccccc1S2` [Piperacetazine] the “pronephric angle neck segment” value was 1.01 ± 0.081.
For `COc1cc(NS(=O)(=O)c2ccc(N)cc2)ncn1` [Sulfamonomethoxine], the “pronephric angle neck segment” value was 0.927 ± 0.096.
With `C(=C\c1ccccc1)/CN1CCN(C(c2ccccc2)c2ccccc2)CC1` [Cinnarizine] the “pronephric angle neck segment” value was 0.995 ± 0.045.
In the case of `OC(Cn1cncn1)(Cn1cncn1)c1ccc(F)cc1F` [Fluconazole], the “pronephric angle neck segment” value is reported as 0.978 ± 0.021.
With `COc1cc(C(=O)N2CCOCC2)cc(OC)c1OC` [Trimetozine] the “pronephric angle neck segment” value was 1.01 ± 0.06.
With `CCC[C@@H]1C[C@@H](C(=O)N[C@@H]([C@H]2O[C@H](SC)[C@H](O)[C@@H](O)[C@H]2O)[C@@H](C)O)N(C)C1` [Lincomycin hydrochloride] the “pronephric angle neck segment” value was 0.9548 ± 0.0043.
For `CC/C(=C(\c1ccccc1)c1ccc(OCCN(C)C)cc1)c1ccccc1` [Tamoxifen citrate], the “pronephric angle neck segment” value was 1.02 ± 0.045.
In the case of `COCCCC/C(=N\OCCN)c1ccc(C(F)(F)F)cc1` [Fluvoxamine maleate], the “pronephric angle neck segment” value is reported as 0.996 ± 0.018.
In the case of `NCc1ccc(S(N)(=O)=O)cc1` [Mafenide hydrochloride], the “pronephric angle neck segment” value is reported as 0.9512 ± 0.0031.
`CN[C@@H]1[C@H](O)[C@H](NC)[C@H]2O[C@@]3(O)C(=O)C[C@@H](C)O[C@H]3O[C@@H]2[C@H]1O` [Spectinomycin dihydrochloride] was tested, and the “pronephric angle neck segment” value was 0.9719 ± 0.0052.
With `Nc1ccn([C@@H]2O[C@H](CO)[C@@H](O)[C@@H]2O)c(=O)n1` [Cytarabine] the “pronephric angle neck segment” value was 0.998 ± 0.015.
`C[C@]12C=CC(=O)C=C1CC[C@@H]1[C@@H]2C(=O)C[C@@]2(C)[C@H]1CC[C@]2(O)C(=O)CO` [Prednisone] was tested, and the “pronephric angle neck segment” value was 1.08 ± 0.065.
